# In all, about 54,000 sequences went through this assay and about 2,800 (5.2%) were called active. Rule as the data show it: active = GI50 up to about 1.1 µM and inactive = higher. Many of the other results were omitted from the sample, so actives are more common in it than they were. Measured potencies and affinities stand elsewhere.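 Cultured in 96-well plates, cells were exposed to test compound for 48 hours across five concentrations. Here, GI50 denotes the concentration required for 50% inhibition of growth.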
# System: NCI-H226
# Experiment: NCI tumour cell line growth inhibition, 48 h
row,Substance,GI50 [nM]
1,"TRIBUTYLCHLOROSTANNANE, CHEMBL1088186",210

# — ChEMBL document CHEMBL1201862, “PubChem BioAssay data set” (2004)
